# PubChem BioAssay
# Values without a mark were called inactive. How the calls were made is not given here.
# Target: Pantothenate synthetase (Mycobacterium tuberculosis (strain ATCC 25618 / H37Rv)) (UniProt P9WIL5)
# Test: Coupled enzyme confirmation of inhibitors against recombinant Mtb PanC (AID 375);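 further: 0% = full reaction with vehicle and 100% = no enzyme background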
# Conditions: coupled enzyme assay; at 10 µM, stronger effect = higher value
# Chain of Pantothenate synthetase (Mycobacterium tuberculosis (strain ATCC 25618 / H37Rv)) (P9WIL5 whole entry, looked up): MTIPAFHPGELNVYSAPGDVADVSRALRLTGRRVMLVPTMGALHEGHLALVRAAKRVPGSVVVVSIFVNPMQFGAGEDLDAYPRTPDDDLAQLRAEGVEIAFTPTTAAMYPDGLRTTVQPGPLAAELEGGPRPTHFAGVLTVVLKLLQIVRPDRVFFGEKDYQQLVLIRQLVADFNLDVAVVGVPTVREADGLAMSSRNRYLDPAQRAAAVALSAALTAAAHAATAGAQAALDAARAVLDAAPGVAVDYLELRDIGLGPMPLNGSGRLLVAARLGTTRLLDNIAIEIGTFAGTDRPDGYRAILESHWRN
row,SMILES,inhibition
1,Cc1nnc(SCC(=O)Nc2c(Cl)cccc2Cl)[nH]c1=O,0%
2,CCOC(=O)C1CCCN(C(=O)c2cn(C)c(=O)c3cc(OC)c(OC)cc23)C1 (configuration not stated),0%
3,Cc1nc(NC(=O)c2csc3ccccc23)sc1C,0%
4,CCn1c(SCC(=O)Nc2cccc(C)c2)nc2c(c1=O)SC(C)C2 (configuration not stated),1%
5,c1ccc(-c2n[nH]c3ccccc23)cc1,0%
6,COc1ccc(-c2ccc(=O)n(Cc3cc(=O)n4ccccc4n3)n2)cc1,0%
7,Cc1ncc(CO)c2c1OC(C)(C)OC2,0%
8,COc1ccc(NC(=O)CCNC(=O)Cn2ccc3ccccc3c2=O)c(OC)c1,0%
9,C[C@]12CC[C@@H]3c4ccc(O)cc4CC[C@H]3[C@@H]1CC[C@@H]2OC(=O)CCC(=O)O,8%
10,Cc1cc(=O)n2nc(N3CCCC(C(=O)N4CCc5ccccc54)C3)sc2n1 (configuration not stated),4%
11,Cc1cc(C)n(-c2ccc3cccc(NS(C)(=O)=O)c3n2)n1,0%
12,O=C(Cc1nc2ccccc2s1)c1ccc(O)cc1O,8%
13,CCOC(=O)CSc1nc2c(c(-c3ccc(C)o3)c1C#N)CCCC2,0%
14,Nc1nonc1C(=O)NCCNCc1cc(Br)ccc1OCc1ccccc1F,0%
15,O=C(NCCC1=CCCCC1)C1CCN(S(=O)(=O)c2cccc3cccnc23)CC1,19%
16,COc1ccc(OC)c(C2CC(=O)NC(SC)=C2C#N)c1 (configuration not stated),5%
17,CC[C@H](C)C(=O)O[C@H]1C[C@@H](C)C=C2C=C[C@H](C)[C@H](CC[C@@H]3C[C@@H](O)CC(=O)O3)[C@H]21,5%
18,Cc1cccc(N2C(=O)CC(N(C(=O)c3ccco3)c3cccc(C)c3)C2=O)c1 (configuration not stated),0%
19,O=c1oc2ccccc2c(N2CCCCC2)c1CN1CCCCC1,0%
20,NC(=O)c1oc2ccc(Cl)cc2c1NC(=O)CN1CCOCC1,1%
21,O=c1sc(Nc2ccccc2)nc2ccsc12,0%
22,CC1=CCC2C(=O)N(c3nc(C)cc(C)n3)C(=O)C2C1 (configuration not stated),0%
